# Source: PubChem BioAssay (Tox21)
# Records with an inconclusive call do not appear. Where a call stands in place of a potency, no number is given. The source made the active and inactive calls. Calls follow the shape of the dose curve; as a rule, active = well fitted cell-killing curve with a large enough effect in the repeat runs; inconclusive = weak or mixed curves; inactive = flat fitted curve, though single readings scatter.
# Experiment: qHTS assay to identify small molecule antagonists of the estrogen receptor beta (ER-beta) signaling pathway - cell viability counter screen (AID 1259382); also: nearly all actives have a fitted effect of over 55% in size
# Details: ER-beta-UAS-bla HEK293T viability, CellTiter-Glo luminescence, 16 h; series mostly up to 92.4 µM
# Method in brief: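 ER-beta-UAS-bla HEK293T cells in 2% charcoal-stripped FBS medium, treated with compound plus 1 nM 17-beta-estradiol for 16 h at 37C. Viability read by CellTiter-Glo luminescence after 30 min at room temperature in the same wells.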
# Potency is read from the fitted curve at half-maximal effect.
row,Compound,Potency
1,CC1=CC[C@H](C(C)C)C=C1,inactive
2,CN(C)CCCN1c2ccccc2Sc2ccccc21,26.6 µM (active)
3,CCOC(=O)NCCOc1ccc(Oc2ccccc2)cc1,inactive
4,CNCCCN1c2ccccc2CCc2ccccc21,23.7 µM (active)
5,C[C@H]1C[C@H]2[C@@H]3CCC4=CC(=O)C=C[C@]4(C)[C@@]3(Cl)[C@@H](O)C[C@]2(C)[C@@]1(O)C(=O)CO,inactive
6,CC(=O)[O][Al][O]C(C)=O,inactive
7,COc1ccc(S(=O)(=O)N2C(=O)[C@@](c3ccccc3OC)(N3C[C@H](O)C[C@H]3C(=O)N(C)C)c3cc(Cl)ccc32)c(OC)c1,inactive
8,CCCCC/C=C\C/C=C\CCCCCCCC(=O)NC(C)c1ccccc1 (configuration not stated),inactive
9,O=C(O)c1nc(Cl)c(Cl)c(Cl)c1Cl,inactive
10,CCN(CC)CCOC(=O)C(Cc1cccc2ccccc12)CC1CCCO1 (configuration not stated),inactive
11,CCOc1ccc(N=Nc2ccc(/C=C/c3ccc(N=Nc4ccc(OCC)cc4)cc3S(=O)(=O)O)c(S(=O)(=O)O)c2)cc1,inactive
12,COC(=O)c1ccc(I)cc1S(=O)(=O)NC(=O)Nc1nc(C)nc(OC)n1,inactive
13,C=CC(=O)OCCOCCOCCOCCOC(=O)C=C,inactive
14,CC(=O)[O][Al],inactive
15,CCCCCCOC(=O)NC(=N)c1ccc(NCc2nc3cc(C(=O)N(CCC(=O)OCC)c4ccccn4)ccc3n2C)cc1,11.9 µM (active)
16,CCN(CC)CCNc1ccc(CNC=O)c2sc3ccc(OC)cc3c(=O)c12,8.63 µM (active)
17,C#Cc1cccc(Nc2ncnc3cc(OCCOC)c(OCCOC)cc23)c1,inactive
18,CC(C)C[C@H]1C(=O)N2CCC[C@H]2[C@]2(O)O[C@](NC(=O)[C@@H]3C=C4c5cccc6[nH]c(Br)c(c56)C[C@H]4N(C)C3)(C(C)C)C(=O)N12,inactive
19,O=C(NCCO[N+](=O)[O-])c1cccnc1,inactive
20,Nc1ccc(S(=O)(=O)Nc2ccccc2)cc1,inactive
21,CCCCCCc1ccc(-c2ccc(C#N)cc2)cc1,inactive
22,CCOc1ccc(N)c([N+](=O)[O-])c1,inactive
23,CC[N+]1(CC)CCC(=C(c2ccccc2)c2ccccc2)C1C (configuration not stated),inactive
24,Cc1cccc(C)c1OCC(=O)N[C@@H](Cc1ccccc1)[C@@H](O)C[C@H](Cc1ccccc1)NC(=O)[C@H](C(C)C)N1CCCNC1=O,23.7 µM (active)
25,CCC(C)O (configuration not stated),inactive
26,Cc1ccc(C(C)OC(=O)C2(C)CCC(C(=O)O)C2(C)C)cc1 (configuration not stated),inactive
27,CCOC(=O)C(F)(F)F,inactive
